The values that follow come from PubChem BioAssay.

Each structure is given as a SMILES string. The source made the active and inactive calls.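 How the source made its calls, unless noted: active means compounds that lower survival of HCT116 colon cancer cells in the luminescence readout, no numeric limit stated; inactive means the rest.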

Experiment [1] is described as follows: Wnt pathway potentiators raising nuclear beta-catenin – imaging, WNT3A-conditioned medium, mouse C2C12, NPC library, primary screen (AID 1117326; in the data active means nuclear beta-catenin stimulation mostly above about 4.2%, no sharp cut-off; inactive means mostly below about 10%; further: reference of the scale not given here). Particulars: stronger effect = higher value.
A short description of experiment [2]: stimulators of insulin release from INS-1E, primary screen, cell-based, 5 mM glucose, NPC library (AID 1117329;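 active means compound raises insulin release from rat beta cells at 5 mM glucose, no numeric limit stated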; further: reference of the scale not given here). The following applies: rat INS-1E insulin secretion, at 10 µM, stronger effect = higher value.
Experiment [3] can be described thus: growth inhibition of GSK3B-pretreated HCT116 cells – cell-based, CellTiter-Glo, 0.2 to 20 µM (AID 1117336;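 active means compounds lowering colon cancer cell viability after pretreatment blocking the GSK3B kinase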). The following applies: HCT116 viability after GSK3B inhibitor, at 20 µM, stronger effect = higher value.
Experiment [4] is described as follows: inhibition of endothelial tube formation, primary screen, imaging, VEGF stimulated, CD31 staining, tube area, NPC library (AID 1117340;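 active means compound that reduces growth-factor-driven endothelial tube area in a mixed cell culture, no cutoff stated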). The following applies: VEGF-stimulated ADSC/ECFC co-culture, at 10 µM, stronger effect = higher value.
A short description of experiment [5]: GLP1 release stimulators, primary, NCI-H716, NPC library (AID 1117341;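 active means compound raises GLP1 secretion from the human gut endocrine cells, with no numeric limit stated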; further: reference of the scale not given here). The following applies: NCI-H716 cells, at 10 µM, stronger effect = higher value.
Experiment [6] in a line: HCT116 colon cancer cell growth inhibition, primary screen, CellTiter-Glo luminescence, NPC library (AID 1117342). The following applies: at 20 µM (top of the series).
Experiment [7] in a line: reduced SW480 viability measured with CellTiter-Glo, NPC library, primary (AID 1117343;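 active means compounds that lower viability of the colon cancer cells in the luminescence readout, with no numeric limit stated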). The following applies: CellTiter-Glo luminescence; at 20 µM (top of the series). Background: Cellular ATP, detected with luciferase, serves as a proxy for viable cell number.
Experiment [8] can be described thus: NPC library primary testing for decreased DLD-1 cell viability via CellTiter-Glo (AID 1117346;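 active means compounds that lower survival of DLD-1 colon cancer cells in the luminescence readout, no cutoff given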). Particulars: DLD-1 viability, CellTiter-Glo luminescence; at 20 µM (top of the series).

As to `Cc1ccc(S(=O)(=O)NC(=O)NC2CCCCCCC2)cc1`, the nuclear beta-catenin stimulation in experiment [1] (at 10 µM) was -0.3% (inactive); in experiment [1] (stimulation, at 2 µM) it was 0.1%. In experiment [2], the insulin secretion stimulation was 18.5% (inactive). The viability decrease in experiment [3] is 11.2% (inactive). Besides, the tube area decrease in experiment [4] was 14.5% (inactive). Besides, the GLP1 secretion stimulation in experiment [5] is 3.1% (inactive). For the same molecule, in experiment [6], the inhibition of viability was -9.1% (inactive). The values for the viability decrease (inhibition) in experiment [7] and in experiment [8] were 36.4% (inactive) and 12.9% (inactive), respectively.
Consider `Cc1ccc2ccc(Cl)cc2n1`, for which the nuclear beta-catenin stimulation in experiment [1] (at 10 µM) is -0.9% (inactive); in experiment [1] (stimulation, at 2 µM), -2.1%. In experiment [2], the insulin secretion stimulation is 1.25% (inactive). Besides, in experiment [3], the viability decrease was -1.7% (inactive). Besides, the tube area decrease in experiment [4] was -2.2% (inactive). In addition, the GLP1 secretion stimulation in experiment [5] is -2.9% (inactive). Also, in experiment [6], the inhibition of viability was 2.4% (inactive). In addition, the viability decrease (inhibition) in experiment [7] is 1.2% (inactive); in experiment [8] it was -3.7% (inactive).
As to `CC1(C)S[C@@H]2[C@H](NC(=O)C(C(=O)Oc3ccc4c(c3)CCC4)c3ccccc3)C(=O)N2[C@H]1C(=O)O` (stereo not given in full), the nuclear beta-catenin stimulation was 1% (inactive) in experiment [1] (at 10 µM) and 0.4% in experiment [1] (stimulation, at 2 µM). Moreover, the insulin secretion stimulation in experiment [2] is 4.4% (inactive). Further, in experiment [3], the viability decrease is -7.7% (inactive). In addition, the tube area decrease in experiment [4] is -2.6% (inactive). Further, the GLP1 secretion stimulation in experiment [5] was -0.3% (inactive). Moreover, the inhibition of viability in experiment [6] was 1.5% (inactive). In addition, the viability decrease (inhibition) in experiment [7] is 86% (active); in experiment [8], -6.9% (inactive).
Take `CCN(CC)CCN`: the nuclear beta-catenin stimulation in experiment [1] (at 10 µM) is 0.4% (inactive); in experiment [1] (stimulation, at 2 µM), -1.7%. In addition, the insulin secretion stimulation in experiment [2] is 1.7% (inactive). Further, in experiment [3], the viability decrease is -6% (inactive). Also, the tube area decrease in experiment [4] is 5.8% (inactive). In experiment [5], the GLP1 secretion stimulation is -1% (inactive). Also, the inhibition of viability in experiment [6] is -0.4% (inactive). In addition, the viability decrease (inhibition) in experiment [7] was 1.2% (inactive); in experiment [8], -10.7% (inactive).
As for `Cc1ccc(CCn2c3c(c4cc(Cl)ccc42)CN(C)CC3)cn1`, the nuclear beta-catenin stimulation in experiment [1] (at 10 µM) is 0.2% (inactive); in experiment [1] (stimulation, at 2 µM), 0.7%. Moreover, the insulin secretion stimulation in experiment [2] is 42% (active). Also, the viability decrease in experiment [3] is 40.3% (inactive). Further, the tube area decrease in experiment [4] is 3.4% (inactive). Besides, in experiment [5], the GLP1 secretion stimulation was 1.7% (inactive). The inhibition of viability in experiment [6] is 62.1% (active). The viability decrease (inhibition) in experiment [7] is 81.6% (active); in experiment [8] it was 11.5% (inactive).
For `CCOC(=O)CN1CCCC1=O`, the nuclear beta-catenin stimulation was 1.9% (inactive) in experiment [1] (at 10 µM) and 21% in experiment [1] (stimulation, at 2 µM). Besides, the insulin secretion stimulation in experiment [2] was 2.1% (inactive). Also, the viability decrease in experiment [3] is 1.1% (inactive). The tube area decrease in experiment [4] was -17.2% (inactive). In addition, in experiment [5], the GLP1 secretion stimulation is -1.8% (inactive). Moreover, in experiment [6], the inhibition of viability was -0.8% (active). For the same molecule, the viability decrease (inhibition) in experiment [7] is -15.1% (inactive); in experiment [8], 1% (inactive).
Consider `CCCCC(CC)COC(=O)/C=C/c1ccc(OC)cc1` (stereo not given), for which the nuclear beta-catenin stimulation in experiment [1] (at 10 µM) is -1.6% (inactive); in experiment [1] (stimulation, at 2 µM), -0.8%. For the same molecule, the insulin secretion stimulation in experiment [2] is 2.6% (inactive). For the same molecule, the viability decrease in experiment [3] is 5.9% (inactive). In experiment [4], the tube area decrease was 3.3% (inactive). The GLP1 secretion stimulation in experiment [5] is 0.8% (inactive). The inhibition of viability in experiment [6] is 15.9% (inactive). Also, the viability decrease (inhibition) is -7.2% (inactive) in experiment [7] and 3.7% (inactive) in experiment [8].
Consider `CCN(CC)CC(=O)Oc1ccc(NC(C)=O)cc1`, for which the nuclear beta-catenin stimulation was -0.5% (inactive) in experiment [1] (at 10 µM) and 6.1% in experiment [1] (stimulation, at 2 µM). In addition, the insulin secretion stimulation in experiment [2] was -0.7% (inactive). The viability decrease in experiment [3] was 0.8% (inactive). In addition, the tube area decrease in experiment [4] is -10.3% (inactive). Besides, the GLP1 secretion stimulation in experiment [5] is -0.7% (inactive). Further, the inhibition of viability in experiment [6] was 1.8% (inactive). Also, the viability decrease (inhibition) was 2.2% (inactive) in experiment [7] and -9.7% (inactive) in experiment [8].
For `Cc1onc(-c2c(Cl)cccc2Cl)c1C(=O)Cl`, the nuclear beta-catenin stimulation in experiment [1] (at 10 µM) is -0.1% (inactive); in experiment [1] (stimulation, at 2 µM) it was 0.5%. Moreover, in experiment [2], the insulin secretion stimulation was 1.5% (inactive). Also, in experiment [3], the viability decrease was -3.8% (inactive). For the same molecule, the tube area decrease in experiment [4] is 54.1% (active). For the same molecule, the GLP1 secretion stimulation in experiment [5] was 5.9% (inactive). In addition, the inhibition of viability in experiment [6] is 13.6% (inactive). Also, the viability decrease (inhibition) was 17% (inactive) in experiment [7] and -2.5% (inactive) in experiment [8].
As for `O=C(Nc1ncc([N+](=O)[O-])s1)c1cccs1`, the nuclear beta-catenin stimulation was -2.8% (inactive) in experiment [1] (at 10 µM) and -1.2% in experiment [1] (stimulation, at 2 µM). For the same molecule, in experiment [2], the insulin secretion stimulation is -0.4% (inactive). Also, the viability decrease in experiment [3] was 45.8% (inactive). For the same molecule, the tube area decrease in experiment [4] is 46.3% (active). In experiment [5], the GLP1 secretion stimulation was -0.9% (inactive). In addition, in experiment [6], the inhibition of viability was 41.2% (inactive). The viability decrease (inhibition) in experiment [7] was 43.6% (inactive); in experiment [8], 67.5% (active).
For the molecule `Cc1ccc2c(Br)cc(Br)c(O)c2n1`, the nuclear beta-catenin stimulation is 43% (active) in experiment [1] (at 10 µM) and 5.5% in experiment [1] (stimulation, at 2 µM). The insulin secretion stimulation in experiment [2] was 2.4% (inactive). Moreover, the viability decrease in experiment [3] is 91% (active). Further, in experiment [4], the tube area decrease was 106% (active). In addition, in experiment [5], the GLP1 secretion stimulation is -1.3% (inactive). In experiment [6], the inhibition of viability is 79.2% (active). In addition, the viability decrease (inhibition) in experiment [7] is 90.3% (active); in experiment [8], 93.3% (active).
Regarding `CN1CC(=O)NC1=N`, the nuclear beta-catenin stimulation in experiment [1] (at 10 µM) is -0.7% (inactive); in experiment [1] (stimulation, at 2 µM), 1.5%. In addition, the insulin secretion stimulation in experiment [2] is 4.1% (inactive). In experiment [3], the viability decrease was -24% (inactive). In experiment [4], the tube area decrease was 21.3% (inactive). Also, the GLP1 secretion stimulation in experiment [5] was 0.9% (inactive). Besides, the inhibition of viability in experiment [6] is -3.43% (inactive). In addition, the results for the viability decrease (inhibition) in experiment [7] and in experiment [8] were -155% (inactive) and -6.6% (inactive), respectively.
With `CC(=O)N(CC(=O)N(C)C)c1ccccc1`, the nuclear beta-catenin stimulation in experiment [1] (at 10 µM) is -1.1% (inactive); in experiment [1] (stimulation, at 2 µM) it was 3.8%. For the same molecule, the insulin secretion stimulation in experiment [2] was -0.5% (inactive). Further, the viability decrease in experiment [3] was -5.9% (inactive). Further, the tube area decrease in experiment [4] was 3.9% (inactive). Also, the GLP1 secretion stimulation in experiment [5] was -1.1% (inactive). Further, the inhibition of viability in experiment [6] is -4.93% (inactive). Besides, the viability decrease (inhibition) was 36.7% (inactive) in experiment [7] and -21.1% (inactive) in experiment [8].
Turning to `CN1CCN(CCC(=O)N2c3ccccc3Sc3ccc(C(F)(F)F)cc32)CC1`, the nuclear beta-catenin stimulation in experiment [1] (at 10 µM) is 2.3% (inactive); in experiment [1] (stimulation, at 2 µM) it was 2.1%. In experiment [2], the insulin secretion stimulation was 16.1% (inactive). For the same molecule, the viability decrease in experiment [3] is 72.7% (active). For the same molecule, the tube area decrease in experiment [4] was 19.7% (inactive). In addition, in experiment [5], the GLP1 secretion stimulation was 11.5% (inactive). Moreover, in experiment [6], the inhibition of viability was 60% (active). Further, the viability decrease (inhibition) was 117% (active) in experiment [7] and 57.8% (active) in experiment [8].
As for `CN(CC1(C)CCCO1)S(=O)(=O)c1ccc(Cl)c(S(N)(=O)=O)c1` (stereo not given), the nuclear beta-catenin stimulation is -0.8% (inactive) in experiment [1] (at 10 µM) and -1.9% in experiment [1] (stimulation, at 2 µM). Besides, in experiment [2], the insulin secretion stimulation is 2% (inactive). The viability decrease in experiment [3] was -0.1% (inactive). For the same molecule, the tube area decrease in experiment [4] is -8.9% (inactive). The GLP1 secretion stimulation in experiment [5] is 2.8% (inactive). In addition, in experiment [6], the inhibition of viability is 12.4% (inactive). In addition, the viability decrease (inhibition) is -9.7% (inactive) in experiment [7] and 2.2% (inactive) in experiment [8].
